# Laboratory results taken from PubChem BioAssay AID1220 (Sanford-Burnham Center for Chemical Genomics, 2008).
# The whole screen tested about 190,000 compounds, of which about 1,300 (0.68%) were called active. Many of the other results were omitted from the sample, so actives are more common in it than they were. Unmarked numbers belong to inactive results. No stated cut-off is given here; in the data, active means inhibition above about 50%; inactive means the rest.
# Biological target: Mannose-6-phosphate isomerase (Homo sapiens) (UniProt P34949)
# Sequence (P34949 whole entry, looked up): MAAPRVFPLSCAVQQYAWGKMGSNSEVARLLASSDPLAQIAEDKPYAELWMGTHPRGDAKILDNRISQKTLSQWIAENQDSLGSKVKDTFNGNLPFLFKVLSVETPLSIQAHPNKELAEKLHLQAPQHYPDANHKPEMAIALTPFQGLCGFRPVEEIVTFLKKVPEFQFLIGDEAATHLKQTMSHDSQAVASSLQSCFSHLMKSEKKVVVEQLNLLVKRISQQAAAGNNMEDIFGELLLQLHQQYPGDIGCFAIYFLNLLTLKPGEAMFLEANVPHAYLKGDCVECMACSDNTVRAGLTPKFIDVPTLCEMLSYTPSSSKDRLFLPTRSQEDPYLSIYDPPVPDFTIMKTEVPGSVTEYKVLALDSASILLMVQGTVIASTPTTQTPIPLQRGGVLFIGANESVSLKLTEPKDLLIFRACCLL
# Assay: human PMI inhibitors, high substrate, primary screen, biochemical, fluorescence intensity, high mannose 6-phosphate (AID 1220)
# Conditions: recombinant PMI enzyme, coupled fluorescence intensity; at 20 µM; active compounds read high
row,Compound,inhibition
1,CCCCN(CC)CCNC(=O)CCC(=O)Nc1ccc2nc(N3CCN(C)CC3)cc(C)c2c1,58.2% (active)
2,N#CC(C#N)=C1C=C2C=C(N3CCCCC3)CCC2CC1 (stereo unspecified),58.7% (active)
3,Cc1cccc(N2CCN(C(=O)c3ccc(CNc4c(N5CCC(C)CC5)c(=O)c4=O)cc3)CC2C)c1 (stereo unspecified),4.9%
4,O=C(O)C1=C[C@@H](c2ccccc2)C[C@@H](OCc2ccc(CO)cc2)O1,-9.3%
5,COc1ccc(N2C(N)=C(C#N)C(c3ccsc3)C3=C2CCCC3=O)c(OC)c1 (stereo unspecified),62% (active)
6,CCOc1c(OC(C)=O)ccc(/C=C/c2ccc3cccc(OC)c3n2)c1[N+](=O)[O-],11.3%
7,COc1ccc2[nH]c(=O)c(CNc3ccccc3)cc2c1,44.2%
8,Oc1ccc2c(c1)C1CCCC1(N1CCOCC1)O2 (stereo unspecified),24.6%
9,CCOc1ccc(Br)cc1S(=O)(=O)Nc1ccccc1N1CCOCC1,-0.7%
10,Nc1ccc2oc(C3CCCCC3)nc2c1,64% (active)
11,c1ccn2c(Cc3nnc4ccccn34)nnc2c1,-7.1%
12,CC1CCCCC1NC(=O)CO/N=C/c1ccccc1OC(F)F (stereo unspecified),5.8%
13,N#C/C(=C\c1cn(CCOc2ccccc2)c2ccccc12)C(=O)NCc1ccco1,-1.2%
14,Cc1ccc(NCC(=O)N=Nc2c(O)n(C)c3ccccc23)cc1,-2.1%
15,FC(F)(F)c1cccc(NC(=S)NC(c2ccccc2)c2ccccc2)c1,-5.4%
16,O=C(N/N=C\c1ccc(-c2ccc([N+](=O)[O-])cc2)o1)C1COc2ccccc2O1 (stereo unspecified),-8.4%
17,O=C1C2C3C=CC(CC3)C2C(=O)N1/N=C/c1ccccc1O (stereo unspecified),-0.9%
18,COc1cc2c(cc1NC(=O)CSc1ccccn1)oc1ccccc12,4.8%
19,CC1=C(C#N)c2nc(N)c(C#N)c(C)c2/C1=C\c1ccc(-c2ccccc2C(=O)O)o1,10.6%
20,CN(C)c1ccc(Cl)cc1N,53.2% (active)
21,CCCC(=O)OCCNc1cc(Sc2nccn2C)c2nonc2c1[N+](=O)[O-],30.4%

row,Compound,inhibition
1,Cc1ccc2ncccc2c1[N+](=O)[O-],9.7%
2,O=c1[nH]snc1N1CCOCC1,-7.2%
3,O=C(/C=C/c1ccc(-c2ccccc2[N+](=O)[O-])o1)c1ccco1,51.7% (active)
4,CC(C)Cc1nc(N2CCC(C(N)=O)CC2)c2nnn(Cc3ccccc3)c2n1,-15%
5,CN1C(=O)/C(=C\C=C2/CCCN2C)N(C)C1=S,30.5%
6,Cc1ccnc(N2C3CCC2CC(O)(c2ccccc2)C3)n1 (stereo unspecified),-10.5%
7,CCc1ccc(S(=O)(=O)ON2C(=O)c3ccccc3C2=O)cc1,-11.4%
8,Cc1cc(=O)oc(C)c1C(=O)OCC(=O)c1ccc2ccccc2c1,-11.8%
9,COc1cc(OC)c(C2CC(=O)N3CN(c4ccccc4)CSC3=C2C#N)cc1OC (stereo unspecified),31.4%
10,CN(C)C(=S)SCC(=O)NCc1ccc(F)cc1,10.8%
11,N#CC1=C(N)Oc2cc3ccccc3cc2C1c1cccs1 (stereo unspecified),7.9%
12,CC(=O)OCCCNc1cc(SCc2ccco2)c2nonc2c1[N+](=O)[O-],40.1%
13,COc1ccc(NC(=O)Nc2ccc(N3CCOCC3)c3nonc23)c(OC)c1,55.8% (active)
14,COc1ccc(Nc2nc(C)c(-c3ccccc3)s2)cc1,6.2%
15,CCOc1ccc(N=C(NN)c2ccc3ccccc3n2)cc1,-57.4%
16,Cc1cccc(NCC(=O)N/N=C\c2cccc(Oc3ccccc3)c2)c1,12.6%
17,COc1ccc(C(=O)NC(=S)NNC(=O)c2ccc(NC(=O)C(C)C)cc2)cc1,-10.9%
18,CN(CCC#N)C(=O)COc1ccc(Br)cc1Cl,-5.3%
19,CCOc1cc(N2CCOCC2)c(OCC)cc1NC(=O)Cc1ccccc1OC,51.7% (active)
20,Cc1cc(C(=O)COc2cccnc2[N+](=O)[O-])c(C)n1-c1ccccc1,53.3% (active)
21,O=c1cc(N2CCOCC2)c2ccccc2o1,4.1%

row,Compound,inhibition
1,c1ccc(-c2cc(-c3nc4ccccc4[nH]3)c3ccccc3n2)cc1,12.1%
2,OCC[C@@H]1C[C@@H](O)[C@H](O)[C@]2(CCCCO2)O1,0.7%
3,COc1cc(/C=N/NC(=O)CN2CCOCC2)ccc1OCc1ccccc1,-5.3%
4,Cc1nnc(Sc2cc(NCCO)c([N+](=O)[O-])c3nonc23)s1,16.6%
5,O=C(N/N=C/c1coc2ccccc2c1=O)c1cn(-c2ccccc2)nc1-c1ccc(F)cc1,-12.2%
6,CCOC(=O)Cn1c(=O)oc2cc(S(=O)(=O)Nc3ccc(F)cc3)ccc21,-4.3%
7,COc1ccc(C(C#N)N2CCC(c3ccccc3)=N2)cc1OC (stereo unspecified),-5.6%
8,CC1CCC2C(=O)N(c3ccc(C(=O)Oc4cccc5cccnc45)cc3)C(=O)C2C1 (stereo unspecified),48.7%
9,COc1ccc(CNS(=O)(=O)NCc2ccc(C)cc2)cc1,-7.2%
10,Nn1c(SCC(=O)NCc2ccccc2)nncc1=O,11.9%
11,CCCCC(=O)Nc1ccc(NC(=O)c2cc(OC)c(OC)c(OC)c2)cn1,3.2%
12,CCOc1cc(NC(=S)NCC2CCCO2)c(OCC)cc1NC(=O)C1CC1 (stereo unspecified),5.5%
13,O=C(O)C1CC(O)CN1c1nc(Cl)ccc1[N+](=O)[O-] (stereo unspecified),64.1% (active)
14,COC(=O)c1cccc(NC(=O)c2cccs2)c1C,10.7%
15,CC(C)COCc1ccc(O)c2ncccc12,14.9%
16,Cc1ccn2cc(C(=O)Nc3ccc4c(c3)OCCO4)nc2c1,8.6%
17,O=C(COc1cccc(C(F)(F)F)c1)N1CCN(c2ccc(O)cc2)CC1,50.6% (active)
18,COC(=O)c1[nH]c2ccccc2c1NC(=O)CNC1CCCCC1,11.8%
19,Cc1cccc(-c2nc(CS(=O)CC(=O)N3CCCCC3)c(C)o2)c1 (stereo unspecified),5.1%
